Assay outcomes as filed in PubChem.
Sampled rows, rich in hits. Any-hit rate of the full collection: about 3.5%.
FBW7 act = human FBW7 E3 ligase activation, primary screen; 0.13% of 650,000 active; AlphaScreen FBW7–phospho-cyclin E peptide binding, activator screen; Q969H0; AID 1259310; normalized activity (activation), % at 26.1 µM; in the data active = normalized activity above about 1.9%;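 note: purified mutant Fbw7 with reduced substrate affinity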
Target sequence (Q969H0 whole entry, looked up): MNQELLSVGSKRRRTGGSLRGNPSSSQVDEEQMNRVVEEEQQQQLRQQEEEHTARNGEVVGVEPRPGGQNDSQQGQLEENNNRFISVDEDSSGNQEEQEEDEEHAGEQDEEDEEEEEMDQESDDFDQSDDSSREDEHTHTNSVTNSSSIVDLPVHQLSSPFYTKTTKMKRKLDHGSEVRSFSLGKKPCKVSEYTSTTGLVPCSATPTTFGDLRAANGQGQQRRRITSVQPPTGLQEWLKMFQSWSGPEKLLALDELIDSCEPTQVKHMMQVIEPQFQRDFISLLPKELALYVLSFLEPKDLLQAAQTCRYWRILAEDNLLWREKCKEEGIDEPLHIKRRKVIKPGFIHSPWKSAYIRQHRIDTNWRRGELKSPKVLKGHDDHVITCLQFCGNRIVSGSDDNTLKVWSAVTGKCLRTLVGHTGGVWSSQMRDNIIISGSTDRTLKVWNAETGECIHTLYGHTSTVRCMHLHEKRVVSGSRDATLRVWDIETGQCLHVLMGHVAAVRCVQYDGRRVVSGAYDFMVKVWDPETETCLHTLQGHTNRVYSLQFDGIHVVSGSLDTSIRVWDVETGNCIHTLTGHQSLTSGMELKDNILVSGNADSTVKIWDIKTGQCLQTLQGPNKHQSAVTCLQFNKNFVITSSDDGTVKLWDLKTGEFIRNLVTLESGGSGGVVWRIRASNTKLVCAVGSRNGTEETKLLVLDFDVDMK
GPR151 ag = activates the human receptor GPR151 | PathHunter beta-arrestin GPR151 cells, luminescence | activation, % at 11.2 µM | AID 1508602 | 1% of 650,000 active | Q8TDV0; in the data active = activation above about 4.9%
TEAD-YAP block = TEAD-YAP interaction inhibition | HEK-TIYL cells, TEAD-Gal4/YAP UAS-luciferase luminescence | inhibition, % at 9.12 µM | 1.4% of 640,000 active | AID 1259422; in the data active = inhibition above about 32%
MITF inh = human MITF inhibition, primary screen. O75030. AlphaScreen MITF homodimerization, bead proximity signal. inhibition, % at 2.6 µM. 0.91% of 650,000 active. AID 1259374; in the data active = inhibition above about 50%
GPR151 confirm = human GPR151 activation, confirmation screen. shares compounds with GPR151 ag. GPR151 PathHunter beta-arrestin cells, luminescence, 90 min; % of EA-reagent control over plate median. AID 1508609. activation, % at 11.2 µM. 6,700 tested, under 10 active;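 active = mean percent activation across replicates above the confirmation screen cutoff of 4.91%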
GPR119 counter = GPR119 activation, counter-screen for GPR151 activators; shares compounds with GPR151 ag; GPR119 PathHunter beta-arrestin cells, luminescence, 90 min; 0 = compound-well median, 100 = enzyme-acceptor control; activation, % at 11.2 µM; 0.3% of 6,700 active;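 active = mean percent activation in the counterscreen above 29.09%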;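 note: counterscreen on off-target GPR119 to flag nonselective hits from the GPR151 activator screen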
A number is an active result; . = inactive; / = not tested or not shown; ! = repeats disagree.

SMILES	FBW7 act	GPR151 ag	TEAD-YAP block	MITF inh	GPR151 confirm	GPR119 counter
Cc1ccc(NC(=O)c2cc3c(=O)n4ccccc4nc3n2C)cc1F	.	5.6	.	.	.	.
COc1cc(C(=O)N2CCN(CC3CC=CCC3)CC2)cc(OC)c1OC (centres undefined)	.	.	.	.	/	/
Cc1cc(OC(C)C(=O)NNC(=O)Nc2cccc(Cl)c2Cl)ccc1[N+](=O)[O-] (centres undefined)	.	6.1	.	.	.	.
Ic1ccc(/C=N/Nc2ccc(-n3ccnc3)nn2)o1	.	.	.	.	/	/
COc1cccc(/C=N/NC(=O)COc2ccccc2)c1O	.	.	.	.	/	/
NC(=O)c1ccccc1NC(=O)c1ccc(-c2ccccc2)cc1	.	.	.	.	/	/
CC(=O)CC/C=C(\C)CCC=C(C)C	.	6.1	.	.	.	.
O=C(CSc1nnc2ccc(-c3cccnc3)nn12)N1CCc2ccccc21	.	5.4	.	.	.	.
COc1ccccc1C1CC(c2ccc(Cl)cc2)Nc2nnnn21 (centres undefined)	.	5.2	.	.	.	.
CCN(CC)CCN(CC)C(=O)CC1C(=O)NCCN1Cc1ccc(C)o1 (centres undefined)	.	.	.	.	/	/
CCOc1ccc(CN2CCC(C(=O)NC(C)(C)C)CC2)cc1	.	.	.	.	/	/
CCOC(=O)CCCCNCc1ccccc1F	.	.	.	.	/	/
O=C(NCC1(c2ccccc2)CCOCC1)C1CC12CCN(C1CCSCC1)CC2 (centres undefined)	.	.	.	.	/	/
CCCC/C=C/C=C/C=C\CCCCCCCC(=O)OC	/	.	/	.	/	/
CCOC(=O)C1C(=O)CC(C)(O)C(C(=O)OCC)C1c1cccnc1 (centres undefined)	.	5.0	.	.	.	.
O=C(Nc1c2c(nn1-c1ccc(F)cc1)CS(=O)(=O)C2)C1(c2ccc(Cl)cc2)CCCC1	.	5.1	.	.	.	.
CC(=O)N/C(N)=N/c1nc2cc(C)ccc2o1	.	5.4!	.	.	.	.
COc1ccc(NC(=O)C2=C(C)NC(=S)NC2c2ccc(OC)cc2OC)c(OC)c1 (centres undefined)	.	.	.	.	/	/
COC(=O)c1ccc(C(=O)OC)c(NS(=O)(=O)c2ccc(OC)c(Cl)c2Cl)c1	.	9.5	.	.	.	.
COc1ccc(Nc2cc(N3CCCC3)c3noc4c3c2C(=O)c2ccccc2-4)cc1	.	.	.	.	/	/
CCCOc1ccc2oc(=O)c3c(c2c1)CCCN3C(=O)CN1CCN(C)CC1	.	.	.	.	/	/
COc1ccc(CNc2ccc3ncc(-c4ccc(OC)cc4)n3n2)cc1	.	5.5	.	.	.	.
Clc1ccccc1CN1CCC(N2CCCCC2)CC1	.	.	.	.	/	/
CC(C)CNc1nnnc2c1cnn2-c1ccccc1	.	9.6	.	.	.	.
COc1ccc(Cl)cc1NC(=O)Nc1cccc([N+](=O)[O-])c1C	.	8.3	.	.	.	.
SMILES	FBW7 act	GPR151 ag	TEAD-YAP block	MITF inh	GPR151 confirm	GPR119 counter
CC(=O)N1c2ccccc2NC2=C(C(=O)CC(C)(C)C2)C1c1ccccn1 (centres undefined)	.	5.2	.	.	.	.
NC(CC(=O)O)c1cccc(I)c1 (centres undefined)	.	.	.	.	/	/
O=C(Nc1ccc(-c2cn3c4c(nnc3n2)CCCC4)cc1)c1cccnc1	.	.	.	.	/	/
Cc1cc(C)cc(C(=O)O/N=C(\N)c2ccc([N+](=O)[O-])cc2)c1	.	.	.	.	/	/
COc1cccc(OC)c1OCC(O)CN1CCN(c2ccccc2)CC1 (centres undefined)	.	6.3	.	.	.	.
COc1ccc(C)cc1S(=O)(=O)NC1CCCCC1C (centres undefined)	.	.	.	.	/	/
C=C(C)CN1C(=O)NC(CC)(C2CCN(Cc3ccccc3C)CC2)C1=O (centres undefined)	.	.	.	.	/	/
CCOC(=O)c1cnc2c(ccc3ccccc32)c1NCc1ccco1	.	5.8	.	.	.	.
Cn1ncc2c(=O)n(Cc3ccc(C#N)cc3)cnc21	.	.	.	.	/	/
O=C(NCc1n[nH]c(=S)n1-c1cccc(C(F)(F)F)c1)c1ccc(S(=O)(=O)N2CCOCC2)cc1	.	.	.	.	/	/
Cc1nnc(-c2ccccc2)c(=O)n1/N=C/c1ccc2c(c1)OCO2	.	8.1	.	.	.	.
O=C1N/C(=C\c2ccc(-c3cccc([N+](=O)[O-])c3)o2)C(=O)N1Cc1ccc(Cl)cc1	.	.	.	.	/	/
COc1ccc(C(=O)COC(=O)C(NC(=O)c2ccc(Cl)cc2)C(C)C)cc1 (centres undefined)	.	.	.	.	/	/
CCc1nnc(NC(=O)CCCOc2ccccc2C)s1	.	12	.	.	.	.
O=C1CSC(c2cccc([N+](=O)[O-])c2)N1Cc1ccccc1 (centres undefined)	.	10	.	.	.	.
Cc1ccc([N+](=O)[O-])c(OCCSc2nnc3cc(C)c4ccccc4n23)c1	.	.	.	.	/	/
Cc1nc2cc(-c3cccc(F)c3)nn2c(NCCN)c1C	.	5.2	.	.	.	.
COc1ccc(Nc2nc(N)nc(CN3C(=O)c4ccccc4C3=O)n2)cc1	.	6.9	.	.	.	.
Nc1ccc(-c2cn3c4c(sc3n2)CCCC4)cc1	.	.	.	.	/	/
CC(C)(C)c1ccc(OCC(N)=O)c(Br)c1	.	5.9	.	.	.	.
Cc1ccc(CC(=O)N(CCCn2ccnc2)c2nc3ccccc3s2)c(C)c1	.	6.9	.	.	.	.
COCCCNc1ncnc2sc(C)cc12	.	.	.	.	/	/
O=C(CCc1nnc(C2(c3ccc(Cl)cc3)CCC2)o1)NCc1cccnc1	.	4.9	.	.	.	.
Cc1ccc(COc2ccc3c4c(c(=O)oc3c2)CCCC4)cc1	.	.	.	.	/	/
Cc1nc2sc(C(=O)Nc3nccs3)c(C)c2c(=O)[nH]1	.	.	.	.	/	/
COc1ccc(C2C(C(C)=O)=C(C)N=c3s/c(=C/c4ccccc4)c(=O)n32)cc1 (centres undefined)	.	8.8	.	.	.	.
